Rows were chosen to be rich in hits. Some 4.1% of all compounds tested hit in one or more screens of this group.
Jurkat NFkB inh = lowers PMA/ionomycin-induced NF-kB signal in Jurkat cells; PMA/ionomycin-induced NF-kB luciferase reporter, luminescence; inhibition, % at 4 µM; 330,000 tested, 0.53% active; AID 435003; in the data active = inhibition above about 50%
aSyn 5UTR inh = MLPCN primary screen, SNCA 5' untranslated region; alpha-synuclein 5'UTR reporter, inhibitor activity; inhibition, % (tested at 7.5 µM); 300,000 tested, 0.82% active; in the data active = inhibition above about 60%;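 also: H4 neuroglioblastoma cells stably carrying SNCA 5'UTR luciferase fusion; 0% = DMSO wells and 100% = positive control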
Mdm2 MdmX PPI = human Mdm2/MdmX binding inhibition | O15151+Q00987 | SaOS-2 split-luciferase Mdm2/MdmX complementation, luminescence | inhibition, % at 8 µM | 330,000 tested, 3% active;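 active = inhibition of at least 50% at 8 µM in the primary screen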
Target sequence (O15151 whole entry, looked up): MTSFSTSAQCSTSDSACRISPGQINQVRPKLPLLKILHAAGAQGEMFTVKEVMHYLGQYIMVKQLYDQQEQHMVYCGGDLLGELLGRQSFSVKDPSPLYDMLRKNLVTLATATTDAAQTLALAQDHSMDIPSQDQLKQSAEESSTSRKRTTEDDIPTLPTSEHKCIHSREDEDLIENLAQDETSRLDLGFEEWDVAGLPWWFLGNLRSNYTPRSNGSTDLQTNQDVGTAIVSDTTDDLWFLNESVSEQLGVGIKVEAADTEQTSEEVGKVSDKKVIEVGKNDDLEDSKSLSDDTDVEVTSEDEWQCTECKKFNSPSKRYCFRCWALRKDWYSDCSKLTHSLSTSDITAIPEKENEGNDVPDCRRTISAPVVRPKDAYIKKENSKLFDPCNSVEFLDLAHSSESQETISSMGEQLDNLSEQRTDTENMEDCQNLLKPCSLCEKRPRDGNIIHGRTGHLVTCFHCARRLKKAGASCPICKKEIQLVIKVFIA
Target sequence (Q00987 whole entry, looked up): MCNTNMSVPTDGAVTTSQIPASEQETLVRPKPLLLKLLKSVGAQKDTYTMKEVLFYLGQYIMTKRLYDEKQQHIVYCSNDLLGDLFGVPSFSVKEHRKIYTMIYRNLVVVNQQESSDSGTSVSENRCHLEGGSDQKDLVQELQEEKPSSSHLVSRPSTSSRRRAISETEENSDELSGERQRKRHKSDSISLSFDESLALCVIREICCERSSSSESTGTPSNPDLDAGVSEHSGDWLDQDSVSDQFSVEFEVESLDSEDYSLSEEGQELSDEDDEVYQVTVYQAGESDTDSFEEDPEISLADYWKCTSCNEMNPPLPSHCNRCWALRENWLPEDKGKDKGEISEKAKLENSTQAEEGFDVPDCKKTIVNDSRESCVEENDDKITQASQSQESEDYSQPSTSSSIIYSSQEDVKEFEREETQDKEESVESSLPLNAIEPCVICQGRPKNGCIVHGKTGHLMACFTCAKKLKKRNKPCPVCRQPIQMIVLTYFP
KLF5 inhibitor = kruppel-like factor 5 inhibition; inhibition, % at 5 µM; 290,000 tested, 0.23% active; AID 1700; DLD-1 KLF5 promoter-luciferase reporter, luminescence;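 active = inhibition above a per-plate limit of that plate's mean compound inhibition plus 3 SD, cut at about 60% in these data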;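 also: 0% = DMSO wells and 100% = LY294002 at 200 µM; higher means less KLF5 promoter-driven luciferase light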
Gli-Sufu block = antagonists of Gli-Sufu signaling; Sufu-KO-LIGHT fibroblasts, Gli luciferase reporter luminescence; inhibition, % at 5 µM; 340,000 tested, 0.74% active; AID 588413;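 active = inhibition above about 55%, limit read from the data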;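 also: 0% = DMSO-treated cells and 100% = wells with medium but no cells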
697 NFkB inh = inhibitors of the PMA/ionomycin-induced NF-kB reporter in 697 B cells. 697 B-cell NF-kB luciferase reporter, 16 h. inhibition, % at 4 µM. 330,000 tested, 0.33% active; in the data active = inhibition above about 35%
Mdm2-MdmX conf = confirmation of human Mdm2/MdmX interaction inhibitors; shares compounds with Mdm2 MdmX PPI; Mdm2-MdmX binding, luminescent assay; inhibition, % at 8 µM; 10,000 tested, 55% active; AID 489028; in the data active = inhibition above about 40%
FLuc counter = inhibits full-length luciferase, flagging false Mdm2/MdmX hits | shares compounds with Mdm2 MdmX PPI | SaOS-2 full-length luciferase counterscreen, luminescence | inhibition, % at 8 µM | 6,200 tested, 77% active | AID 504607;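 active = mean inhibition at 8 µM reaching about 37%, which flags the compound as non-specific, limit read from the data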;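 also: p53-null SaOS-2 cells with luciferase driven by a doxycycline-inducible promoter; compound on cells about two nights before reading with doxycycline added after day one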
Gli-Sufu confirm = confirmation of Gli-SUFU pathway antagonists; shares compounds with Gli-Sufu block; Sufu-KO-LIGHT cells, Gli luciferase reporter, luminescence; inhibition, % at 5 µM; 2,500 tested, 40% active; AID 602428;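 active = mean inhibition at 5 µM reaching about 45%, limit read from the data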;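 also: plate controls were DMSO-treated cells for no effect and wells lacking cells for full effect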
Gli cytotox = cytotoxicity counter-screen for Gli-SUFU antagonists. shares compounds with Gli-Sufu block. Sufu-KO-LIGHT cells cytotoxicity, ATP luminescence. cytotoxicity, % at 5 µM. 2,500 tested, 32% active. AID 651994;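 active = mean cytotoxicity at 5 µM above about 25%, limit read from the data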;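 also: cells exposed to compound overnight for roughly 16 to 18 hours; plate controls were DMSO wells with cells for no effect and medium without cells for full effect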
Wnt3a counter = Wnt3a reporter inhibition counter-screen; shares compounds with Gli-Sufu block; inhibition, % at 6.25 µM; AID 651995; Wnt-LIGHT cells, Wnt3a-driven luciferase reporter, luminescence; 2,500 tested, 20% active;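 active = mean inhibition above about 25%, limit read from the data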
Active calls of the source: *.

COC(=O)C1=C(c2cc3ccccc3s2)C[C@@H]2CC[C@H]1N2C(=O)N1CCC(O)CC1 was read as Jurkat NFkB inh -1, aSyn 5UTR inh 5, Mdm2 MdmX PPI 4, Gli-Sufu block 3 and 697 NFkB inh 1.
`Brc1ccc(-[n+]2c(-c3ccccc3)cc(-c3ccccc3)cc2-c2ccccc2)cc1` gave Jurkat NFkB inh 41, aSyn 5UTR inh 44, Mdm2 MdmX PPI 87*, Gli-Sufu block 56*, 697 NFkB inh -37, Mdm2-MdmX conf 74*, FLuc counter 24, Gli-Sufu confirm 79*, Gli cytotox 8 and Wnt3a counter 6.
Screening C=CCN1C[C@@H](C)N(C(c2ccc(C(=O)N(CC)CC)cc2)c2cccc(OC)c2)C[C@@H]1C (stereo not given in full) returned Jurkat NFkB inh -14, Mdm2 MdmX PPI 20, Gli-Sufu block 1 and 697 NFkB inh -1.
C=C1[C@@H](C)[C@H]2[C@H](Cc3ccccc3)NC(=O)[C@]23OC(=O)/C=C/[C@H](O)CCC[C@@H](C)C/C=C/[C@H]3[C@@H]1O was read as Jurkat NFkB inh 19, aSyn 5UTR inh 109*, Mdm2 MdmX PPI 82*, KLF5 inhibitor 32, Gli-Sufu block 57*, 697 NFkB inh 12, Mdm2-MdmX conf 71*, FLuc counter 53*, Gli-Sufu confirm 36, Gli cytotox 46* and Wnt3a counter 58*.
Screening C[C@@H]1CC2C3CC=C4C[C@@H](O)CC[C@]4(C)C3CC[C@]2(C)[C@H]1O (stereo not given in full) returned Jurkat NFkB inh -5, Mdm2 MdmX PPI -13, Gli-Sufu block 1 and 697 NFkB inh -18.
For C/C=C1/CC(C)C(C)(O)C(=O)OCC2CCN3CCC(OC1=O)C23 (stereo not given) the results were Jurkat NFkB inh 2, aSyn 5UTR inh 8, Mdm2 MdmX PPI 4, KLF5 inhibitor -32, Gli-Sufu block -8 and 697 NFkB inh 13.
Screening N#Cc1c(Br)n(C2OC(CO)C(O)C2O)c2ncnc(N)c12 (stereo not given) returned Gli-Sufu block -17.
For CCOc1ccccc1-n1c(O)c(C=NCCCN(CC)CC)c(=O)[nH]c1=O the results were Jurkat NFkB inh -2, aSyn 5UTR inh 6, Mdm2 MdmX PPI 20, KLF5 inhibitor -15, Gli-Sufu block 8 and 697 NFkB inh 15.
Screening CC1([N+](=O)[O-])COP(=O)(Nc2cccc(Br)c2)OC1 (stereo not given) returned Gli-Sufu block -48.
`COC(=O)C1=C(c2ccc(Cl)c(C(F)(F)F)c2)C[C@@H]2CC[C@H]1N2C(=O)NCCOc1ccccc1` gave Jurkat NFkB inh 13, Mdm2 MdmX PPI 17, Gli-Sufu block 19 and 697 NFkB inh 19.
`COc1ccccc1N1CCN(Cc2ccc(Br)s2)CC1` gave Jurkat NFkB inh 3, aSyn 5UTR inh 14, Mdm2 MdmX PPI 11, KLF5 inhibitor -13, Gli-Sufu block 58*, 697 NFkB inh 14, Gli-Sufu confirm 13, Gli cytotox 5 and Wnt3a counter -16.
Screening CN1/C(=C\C=Nc2ccccc2)C(C)(C)c2ccccc21 returned Jurkat NFkB inh 3, aSyn 5UTR inh -38, Mdm2 MdmX PPI 8, KLF5 inhibitor -7, Gli-Sufu block 59*, 697 NFkB inh -60, Gli-Sufu confirm 59*, Gli cytotox 27* and Wnt3a counter 7.
For CN1/C(=C\C=C2C(=O)NC(=O)NC2=O)C(C)(C)c2ccccc21 the results were Jurkat NFkB inh -2, aSyn 5UTR inh 40, Mdm2 MdmX PPI 6, KLF5 inhibitor 3, Gli-Sufu block 3 and 697 NFkB inh -11.
For CN1CCN(c2nc(N)c(Br)c(Cl)n2)CC1 the results were Jurkat NFkB inh 3, aSyn 5UTR inh 5, Mdm2 MdmX PPI -19, KLF5 inhibitor -40, Gli-Sufu block 9 and 697 NFkB inh -8.
Screening Nc1ccc(C2(c3ccc(N)cc3)CN3CCC2CC3)cc1 returned Jurkat NFkB inh 12, aSyn 5UTR inh 9, Mdm2 MdmX PPI 10, KLF5 inhibitor 6, Gli-Sufu block 71*, 697 NFkB inh 4, Gli-Sufu confirm 17, Gli cytotox -2 and Wnt3a counter 0.
For CCOP(=O)(NC(C)C)Oc1ccc(SC)c(C)c1 (stereo not given) the results were Gli-Sufu block -3.
`N[C@H](CO)Cc1ccccc1` gave Gli-Sufu block 2.
`COc1ccc(-c2nc3ccccc3c(=O)n2-c2ccc(OC)cc2)cc1` gave Jurkat NFkB inh 0, aSyn 5UTR inh -23, Mdm2 MdmX PPI -8, KLF5 inhibitor -8, Gli-Sufu block 8 and 697 NFkB inh 14.
`C[N+]1=C(/C=C/Nc2ccccc2)C(C)(C)c2ccccc21` gave Jurkat NFkB inh 1, aSyn 5UTR inh -93, Mdm2 MdmX PPI 1, KLF5 inhibitor -7, Gli-Sufu block 63*, 697 NFkB inh -10, Gli-Sufu confirm 66*, Gli cytotox 26* and Wnt3a counter 12.
Cc1cc(/C=C2\C(=O)NC(=O)N(c3ccc(Cl)cc3)C2=O)c(C)n1-c1sc2c(c1C#N)CCCC2 was read as Jurkat NFkB inh -2, aSyn 5UTR inh 18, Mdm2 MdmX PPI 37, KLF5 inhibitor -23, Gli-Sufu block 53, 697 NFkB inh -8, Gli-Sufu confirm 55*, Gli cytotox 47* and Wnt3a counter -39.
O=C(CF)NC(NC(=S)Nc1ccccc1O)C(Cl)(Cl)Cl (stereo not given) was read as Jurkat NFkB inh -10, aSyn 5UTR inh -25, Mdm2 MdmX PPI 25, KLF5 inhibitor -21, Gli-Sufu block 87*, 697 NFkB inh 10, Gli-Sufu confirm 17, Gli cytotox 20 and Wnt3a counter -17.
For C[C@H]1C/C=C/[C@H]2[C@H](O)[C@H](C)[C@@](C)(O)[C@H]3[C@H](Cc4ccccc4)NC(=O)[C@]32[C@H](O)/C=C/[C@](C)(O)C1 the results were Jurkat NFkB inh 1, aSyn 5UTR inh 24, Mdm2 MdmX PPI 32, Gli-Sufu block -9 and 697 NFkB inh 16.
